# Compounds with a hit are over-represented: about 4.2% of the library has one in this group of screens.
# GDH-TPI counter = GDH-TPI coupling enzyme inhibitors, primary screen, artefact control for M. tuberculosis FBA inhibitor project, biochemical, absorbance, full deck. GDH-TPI coupled enzyme counterscreen, NADH absorbance. inhibition, % at 4.8 µM. AID 588335, 2011. 360,000 tested, 1.2% active;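 also: 0% = DMSO wells and 100% = wells lacking the enzyme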
# RecA intein inh = Mtb RecA intein splicing inhibitors, primary screen, biochemical, fluorescence, HTS | AID 2221, 2009 | cell-free RecA intein splicing | Protein RecA (Mycobacterium tuberculosis (strain ATCC 25618 / H37Rv)), P9WHJ3 | inhibition, % (test concentration not listed) | 290,000 tested, 0.75% active; in the data active = inhibition above about 30%;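 also: 0% = vehicle wells and 100% = reference inhibitor control wells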
# Target sequence (P9WHJ3 whole entry, looked up): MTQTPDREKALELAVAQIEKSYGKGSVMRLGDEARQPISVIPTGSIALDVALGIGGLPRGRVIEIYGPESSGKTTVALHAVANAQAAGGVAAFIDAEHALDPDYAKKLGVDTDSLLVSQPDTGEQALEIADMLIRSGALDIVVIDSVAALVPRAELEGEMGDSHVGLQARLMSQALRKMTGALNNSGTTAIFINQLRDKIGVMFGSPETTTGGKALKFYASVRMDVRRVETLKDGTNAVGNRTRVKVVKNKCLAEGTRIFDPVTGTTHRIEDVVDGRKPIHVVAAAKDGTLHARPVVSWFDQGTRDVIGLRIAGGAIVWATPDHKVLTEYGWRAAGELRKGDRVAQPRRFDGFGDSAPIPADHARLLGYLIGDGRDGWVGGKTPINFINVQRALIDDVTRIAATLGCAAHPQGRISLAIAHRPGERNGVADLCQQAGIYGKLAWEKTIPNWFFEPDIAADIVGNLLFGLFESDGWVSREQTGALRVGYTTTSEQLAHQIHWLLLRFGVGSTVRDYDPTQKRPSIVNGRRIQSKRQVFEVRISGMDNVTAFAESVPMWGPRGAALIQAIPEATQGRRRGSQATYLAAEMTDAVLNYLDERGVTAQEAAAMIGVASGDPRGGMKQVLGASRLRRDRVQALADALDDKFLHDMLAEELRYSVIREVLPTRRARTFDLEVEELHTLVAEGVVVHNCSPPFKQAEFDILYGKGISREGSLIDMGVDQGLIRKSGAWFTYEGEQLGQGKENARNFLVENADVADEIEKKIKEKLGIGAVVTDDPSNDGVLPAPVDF
# CCHF vOTU inh = CCHFV vOTU protease inhibitors, primary screen, biochemical, Pep-AMC substrate, fluorescence; Crimean-Congo hemorrhagic fever virus L polyprotein viral ovarian tumor (vOTU) protease …; inhibition, % at 11.5 µM; 370,000 tested, 0.55% active; AID 651958, 2012; also: 0% = vehicle wells with enzyme and 100% = no enzyme wells
# FBA Mtb inh = Mtb FBA enzyme inhibitors, primary screen, biochemical, fluorescence, strain H37Rv; purified M. tuberculosis FBA, fluorescence read-out; inhibition, % at 1 µM; 360,000 tested, 2.3% active; AID 588726, 2011; in the data active = inhibition above about 27%;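 also: 0% = vehicle and 100% = reference inhibitor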
# * hit, by the source's call; x = no result shown; + = active, no number. Rule as the data show it, unless noted: active = inhibition above about 30%; inactive = the rest.
SMILES,GDH-TPI counter,RecA intein inh,CCHF vOTU inh,FBA Mtb inh
Nc1nc(NCCN2CCOCC2)nc(NCc2ccccc2)c1[N+](=O)[O-],48*,-1,-1,-3
Cc1c(Cc2ccccc2)c(=O)oc2cc(O)ccc12,27,-18,-402,+
CC1(C(=O)NCc2ccccc2)Cc2c(-c3ccccc3)ccnc2O1 (centres undefined),4,x,4,2
O=C(O)c1ccc2c(c1)C(=O)N(c1ncccn1)C2=O,0,-6,0,0
CCOC(=O)c1c[nH]c(=S)n(-c2ccccc2)c1=O,39*,-3,14,-4
Cc1nn(C(=O)c2cccnc2)c(C)c1Sc1ccc(Br)cc1,2,44*,x,0
COc1ccc(-c2cc(=NCC(=O)O)c3ccccc3o2)cc1,28,-80,x,+
COc1ccc(-c2nc(C#N)c(NCCN(C)C)o2)cc1,11,-1,-30,123*
COc1cc(-c2ccc3oc(-c4cccc(C)c4)c(C#CC4(O)CCCCC4)c3c2)cc(OC)c1OC,35*,x,-14,117*
O=C(c1ccco1)N1CC2(CC(c3ccc(Cl)cc3)=NO2)CN1Cc1ccc(Br)cc1 (centres undefined),-13,x,-4,-3
COc1ccc(C(=O)c2c(-c3ccc(OC)cc3)oc3ccc(-c4cc(OC)c(OC)c(OC)c4)cc23)cc1,37*,-5,1,9
CNc1oc(/C=C/c2ccccc2)nc1C#N,38*,-39,-386,+
COc1ccc(-c2oc3ccc(-c4ccc(OC)nc4)cc3c2C#CC2(O)CCCCC2)cc1,31*,-4,-1,7
CCOc1cc(/C=N/Nc2ncnc(Cl)c2N)ccc1O,33*,-6,6,-3
COc1cc(C(=O)N/C(=C\c2cn(C)c3ccccc23)C(=O)NCCN2CCOCC2)cc(OC)c1OC,41*,0,-1,-2
CN(Cc1ccccc1)C(=O)c1ccccc1N(C)S(=O)(=O)c1ccccc1,4,x,3,-1
CC(C)c1ccc2oc(-c3ccc(NC(=O)c4ncn[nH]4)cc3)nc2c1,x,0,2,x
CC(C)(O)C#Cc1ccccc1C(=O)NC(CC(N)=O)C(=O)O (centres undefined),32*,-4,4,2
Cc1[nH]n(-c2ccccc2)c(=O)c1/C=C1/C=c2ccccc2=N1,6,35*,11,-10
CC[n+]1c(/C=C/N(C)c2ccccc2)oc2ccccc21,68*,-5,6,-1
COc1ccc(C(=O)CSc2n[nH]c(C)n2)cc1[N+](=O)[O-],8,2,-14,-2
O=C(CN1C(=O)S/C(=C\C=C\c2ccccc2)C1=O)Nc1cccc(O)c1,32*,5,3,-3
O=S(=O)(c1ccccc1)c1ncc(C(F)(F)F)cc1O,-1,3,6,5
CN(C)CCNC(=O)c1cccc2nc3cccc(F)c3nc12,21,x,3,5
N#Cc1nc(-c2cccs2)oc1NCCCN1CCOCC1,15,-4,-230,+
SMILES,GDH-TPI counter,RecA intein inh,CCHF vOTU inh,FBA Mtb inh
C/C(CC(=O)Nc1ccccn1)=N\NC(=O)C(=O)Nc1ccccc1C,13,29,-7,6
COc1ccc(/C=C/C(=O)c2c(O)ccc3c(C)cc(=O)oc23)cc1,38*,2,17,-2
COP(=O)(CC(=O)OC(C)(C)C)C(CC(C)C)NC(=O)OCc1ccccc1 (centres undefined),x,x,1,x
CNC(=O)c1cc2c(s1)-c1ccccc1CC2,17,1,-246,+
O=c1c2ccccc2nc(/C=C/c2cccnc2)n1Cc1ccccc1,15,49*,5,-1
CN(C)c1ccc(-[n+]2c(-c3ccccc3)cc(-c3ccccc3)cc2-c2ccccc2)cc1,18,x,-2,-6
CC1=CC(c2ccc(Cl)cc2)n2nc(NC(=O)CCC(=O)O)nc2N1 (centres undefined),4,-65,-179,115*
CSC1=N/C(=C/c2cccnc2)C(=O)N1Cc1ccccc1,32*,-8,-9,9
CCC(=O)N1c2ccc(S(=O)(=O)NC3CCCCC3)cc2CC1C (centres undefined),-3,2,11,-1
COc1cc(C=C2C(=O)NC(=O)NC2=O)ccc1O,32*,1,11,1
CCN1CCN(C(=O)c2cc(-c3ccco3)nc3ccccc23)CC1,12,x,-202,130*
Cc1cccc2cc(C#N)c(NCCNC(=O)NC3CCCCC3)nc12,0,-11,-17,4
COc1ccc(OC)c(/C=N/NC(=O)c2nnn(-c3nonc3N)c2-c2cccs2)c1,13,0,2,7
CCCCCCSc1ccc(-c2nc3cc(C)ccn3c2NC2CCCCC2)cc1,6,x,-6,7
COC(=O)c1cccc2c1NC(=O)C2=O,10,6,7,1
COC(=O)[C@]12CCCCC=C1N(Cc1ccc(OC)cc1)C(=O)[C@@H]2CC(=O)N1CCCCC1,x,x,-4,x
CCOC(=O)c1cc2c(=O)n3cccc(C)c3nc2n(Cc2ccco2)c1=NC(=O)c1ccccc1,9,-427,-136,+
CCOC(=O)c1[nH]c2ccc(OCC)cc2c1NC(=O)CN1CCN(c2ccccc2)CC1,-6,0,-1,13
COc1ccc(OC)c(N2C(=O)C(Cl)=C(N3CCOCC3)C2=O)c1,30,70*,0,-6
O=C(CCS(=O)(=O)c1ccccc1)N1CCN(c2ccccc2)CC1,-3,-3,-16,4
Cc1cc(=O)[nH]c(N/N=C/c2cc(C)n(CC(F)(F)F)c2C)n1,40*,-4,5,3
O=c1c2ccccc2nc(N/N=C/c2c(O)ccc3ccccc23)n1O,25,-15,7,2
C/C(=N\NC(=O)Cc1cc(=O)[nH][nH]1)c1ccc([N+](=O)[O-])cc1,x,x,8,x
CCSc1nc2sc3c(c2c(=O)n1-c1ccccc1)CCN(C(C)C)C3,30,-8,-12,7
Cc1ccc(-c2nc(C#N)c(NCCc3ccccn3)o2)cc1,16,1,-8,10
N#C/C(=C\Nc1ccccc1O)c1nc2ccccc2o1,33*,4,11,-1
Cn1cc(/C=C(\NC(=O)c2ccccc2Cl)C(=O)NCCCN2CCOCC2)c2ccccc21,34*,1,5,0
N#Cc1c(N)nc2c(c1-c1ccc(F)cc1)CCC2,20,-8,-73,64*
CCOc1cc(C(=S)N2CCOCC2)ccc1OC(=O)/C=C/c1ccc(OC)c(OC)c1,37*,1,-4,1
C/C(=N\Nc1ccc(Cl)c(C(=O)O)c1)c1cc2ccccc2o1,31*,x,14,-1

# Screening data: PubChem BioAssay, several laboratories
